Values joined by “and” are separate entries in the source; they are usually repeats but may differ in a detail not shown here. Equal values may be shown once. The panel holds about 83,000 compounds, 20% with a hit somewhere; the sample as a whole holds those more often.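 Cells were grown in 96-well plates and exposed to the test compound at a single concentration for 48 hours; results are reported as percent growth, with values below 10 considered active.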 Values without a mark were called inactive. Active and inactive are the calls of the source.

The text below walks through data of PubChem BioAssay (NCI).

What all share (experiment): NCI-60 one-dose screen, 48 h (100 = growth as untreated, 0 = no growth, -100 = all killed)
The subject of one assay is T-47D breast. Particulars: 10 µM.
The subject of the next assay is BT-549 breast. Particulars: 10 µM.
The test system of the next assay is MDA-MB-435 melanoma. Particulars: 10 µM.
The next assay relates to SW-620 colon. Particulars: 10 µM.
The test system of the next assay is MCF7 breast.
In another assay the test system is HCT-116 colon. Particulars: 10 µM.
The next assay concerns HCC-2998 colon. Particulars: 10 µM.
A further assay concerns KM12 colon. Particulars: 10 µM.

With `CC(=O)Nc1cccc(NC(C)=O)n1`, the growth in the assay on T-47D breast was 87.1%; in the assay with BT-549 breast it was 107%; in the assay with MDA-MB-435 melanoma it was 101%; in the assay on SW-620 colon, 99.1%; with MCF7 breast (10 µM unless noted) it was 99%; with HCT-116 colon, 98.9%. Besides, the growth was 130% in the assay with HCC-2998 colon and 105% in the assay on KM12 colon.

Regarding `COc1ccc(C)cc1OC`, the growth was 107% in the assay with T-47D breast; 114% in the assay on BT-549 breast; 108% in the assay on MDA-MB-435 melanoma; 107% in the assay with SW-620 colon; 102% in the assay with MCF7 breast (10 µM unless noted); 105% in the assay with HCT-116 colon. Further, the values for the growth in the assay with HCC-2998 colon and with KM12 colon were 100% and 105%, respectively.

Take `CC(=O)OCC1=CC2OC(=O)C3=COC(OC4OC(CO)C(O)C(O)C4O)C1C32` (centres undefined): the growth was 105% in the assay with T-47D breast; 110% in the assay with BT-549 breast; 109% with MDA-MB-435 melanoma; 111% in the assay with SW-620 colon; 96.7% with MCF7 breast (10 µM); 78% and 90.4% in the assay with MCF7 breast (100 µM). The growth is 123% in the assay on HCT-116 colon, 300% in the assay with HCC-2998 colon and 107% in the assay with KM12 colon.

As for `O=C(Nc1cccc(NC(=O)Nc2cc(C(F)(F)F)ccc2Cl)c1)Nc1cc(C(F)(F)F)ccc1Cl`, the growth was 8.32% (active) with T-47D breast; 17.8% in the assay with BT-549 breast; 12.8% with MDA-MB-435 melanoma; 13.5% in the assay on SW-620 colon; 6.53% (active) with MCF7 breast (10 µM unless noted); 13.2% in the assay with HCT-116 colon. Moreover, the growth in the assay on HCC-2998 colon was 37.6%; with KM12 colon it was 12.1%.

Take `CCNc1nc2c(cnn2C)c(=O)[nH]1`: the growth was 92.5% with T-47D breast; 102% in the assay on BT-549 breast; 106% with MDA-MB-435 melanoma; 97.9% in the assay on SW-620 colon; 100% in the assay on MCF7 breast (10 µM unless noted); 99.2% with HCT-116 colon. For the same molecule, the growth was 105% in the assay with HCC-2998 colon and 108% in the assay with KM12 colon.

Turning to `O=C(O)C(c1ccccc1)C(O)c1ccccc1` (centres undefined), the growth in the assay with T-47D breast was 94.4%; in the assay on BT-549 breast, 110%; in the assay with MDA-MB-435 melanoma, 105%; in the assay with SW-620 colon, 106%; with MCF7 breast (10 µM unless noted) it was 95.3%; in the assay on HCT-116 colon, 105%. Further, the growth in the assay with HCC-2998 colon is 97.9%; with KM12 colon it was 108%.

Take `OC1OC(COC(c2ccccc2)(c2ccccc2)c2ccccc2)C(O)C(O)C1O` (centres undefined): the growth with T-47D breast was 87.5%; with BT-549 breast, 99.6%; with MDA-MB-435 melanoma, 90.9%; with SW-620 colon, 105%; with MCF7 breast (10 µM unless noted), 93.3%; with HCT-116 colon it was 90.7%. Further, the growth is 110% in the assay on HCC-2998 colon and 107% in the assay with KM12 colon.

For `COC(=O)CCCCC1=CCC2C(=O)C=C(O)C2C1` (centres undefined), the growth is 98.9% with T-47D breast; 98.7% with BT-549 breast; 110% with MDA-MB-435 melanoma; 106% with SW-620 colon; 94.9% in the assay with MCF7 breast (10 µM unless noted); 102% with HCT-116 colon. For the same molecule, in the assay on HCC-2998 colon, the growth was 132%.

Regarding `CCO/C=C1\SC(=S)N(c2cccc(C)c2)C1=O`, the growth is 93.2% in the assay on T-47D breast; 114% with BT-549 breast; 103% in the assay with MDA-MB-435 melanoma; 103% in the assay with SW-620 colon; 90.5% in the assay with MCF7 breast (10 µM unless noted); 109% in the assay with HCT-116 colon. The values for the growth with HCC-2998 colon and in the assay on KM12 colon were 106% and 103%, respectively.

With `CNC(=O)c1ccccc1CC1(O)c2ccccc2Oc2ccccc21`, the growth was 49.4% in the assay on T-47D breast; 65% with BT-549 breast; -51.3% (active) in the assay on MDA-MB-435 melanoma; 29.2% with SW-620 colon; 25.6% with MCF7 breast (10 µM unless noted); 32.4% with HCT-116 colon. The growth in the assay on HCC-2998 colon was 80.9%; with KM12 colon it was 34.5%.

Turning to `O=C(O)C(O)c1ccccc1` (centres undefined), the growth in the assay with T-47D breast was 95.1%; in the assay on BT-549 breast it was 97.1%; in the assay on MDA-MB-435 melanoma, 108%; in the assay on SW-620 colon it was 107%; in the assay with MCF7 breast (10 µM unless noted), 99.1%; with HCT-116 colon, 96.7%. Further, the growth is 103% in the assay on HCC-2998 colon and 99.3% in the assay on KM12 colon.

As to `COC(=O)c1cccnc1`, the growth in the assay on T-47D breast is 118%; in the assay on BT-549 breast it was 85.5%; in the assay on MDA-MB-435 melanoma, 105%; in the assay with SW-620 colon, 97.4%; in the assay with MCF7 breast (10 µM unless noted), 96.4%; with HCT-116 colon, 97.8%. The values for the growth with HCC-2998 colon and in the assay on KM12 colon were 104% and 112%, respectively.

Take `COc1ccc(-c2cc3c(nn2)-c2ccccc2C3=O)cc1`: the growth with T-47D breast is 77.5%; in the assay with BT-549 breast, 89.7%; in the assay with MDA-MB-435 melanoma, 10.4%; with SW-620 colon it was 4.15% (active); in the assay with MCF7 breast (10 µM unless noted), 16.2%; in the assay with HCT-116 colon it was 32%. For the same molecule, the growth in the assay on HCC-2998 colon is 34.5%; with KM12 colon, 37.1%.

For the molecule `Cc1cc(N)c(S(=O)(=O)O)c(N)c1`, the growth was 89.7% in the assay with T-47D breast; 57.8% with BT-549 breast; 101% in the assay with MDA-MB-435 melanoma; 90.8% with SW-620 colon; 105% in the assay on MCF7 breast (10 µM unless noted); 91.9% in the assay on HCT-116 colon. The figures for the growth in the assay on HCC-2998 colon and with KM12 colon were 86.3% and 107%, respectively.

For `CC1SC(N)=NC1=O` (centres undefined), the growth was 106% in the assay with T-47D breast; 123% in the assay on BT-549 breast; 109% in the assay on MDA-MB-435 melanoma; 112% in the assay with SW-620 colon; 103% in the assay on MCF7 breast (10 µM unless noted); 108% with HCT-116 colon. Also, the growth with HCC-2998 colon is 107%; in the assay on KM12 colon, 110%.

As for `CCOC(=O)C(=O)C=P(c1ccccc1)(c1ccccc1)c1ccccc1`, the growth is 97.7% in the assay with T-47D breast; 102% with BT-549 breast; 113% in the assay on MDA-MB-435 melanoma; 114% with SW-620 colon; 97.5% in the assay on MCF7 breast (10 µM unless noted); 100% in the assay with HCT-116 colon. Moreover, the growth with HCC-2998 colon is 107%; in the assay with KM12 colon, 99.6%.

With `CC1(C)N=C(N)N=C(N)N1c1ccc(Cl)cc1`, the growth is 94.6% with T-47D breast; 76% in the assay with BT-549 breast; 28.8% in the assay on MDA-MB-435 melanoma; 34.3% with SW-620 colon; 41.1% with MCF7 breast (10 µM unless noted); 25.1% in the assay on HCT-116 colon. For the same molecule, the growth was 36.8% in the assay on HCC-2998 colon and 50.1% in the assay on KM12 colon.

Consider `Clc1ccc(-c2n[nH]c3c2Cc2ccccc2-3)cc1Cl`, for which the growth is 29% in the assay on T-47D breast; 97.6% in the assay on BT-549 breast; 107% with MDA-MB-435 melanoma; 111% with SW-620 colon; 35.4% in the assay with MCF7 breast (10 µM unless noted); 90.8% in the assay with HCT-116 colon. In addition, the growth in the assay on HCC-2998 colon was 92.2%; in the assay with KM12 colon, 102%.
